Laboratory results taken from PubChem BioAssay (NCI).
Several values for one entry are separate records, joined by “and”; a condition that tells them apart may be missing. Equal entries are not always repeated. About 79,000 compounds went through this panel and 15% of them were active in at least one assay; those are over-represented in the sample as a whole. Some compounds were tested as several samples or in several runs, with calls that do not always agree. Activity calls are given as the source filed them. Cut-off read from the data, not from the text of the source: active = growth inhibition above about 70%; inactive = the rest.

Assay: NCI Yeast Anticancer Drug Screen. Data for the cln2 rad14 strain (AID 165);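 note: 0% = growth equal to vehicle treated cultures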
Details: S. cerevisiae cln2 rad14 strain, at 50.0 µM (retest, dose inferred, filed as 5.0), stronger effect = higher value
Summary of the method: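 Strain: cln2 rad14 yeast, altered in cell cycle control and DNA damage repair. Read-out: growth inhibition vs vehicle.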

SMILES	growth inhibition
CN(C)c1ccc(C2CC(C)(O)Oc3cc4c(cc32)OCO4)cc1 (stereo not drawn)	37% (inactive)
O=P(NC1CCCCC1)(OCc1ccccc1)OCc1ccccc1	9% (inactive)
COc1oc(C(=O)NC2CCCCC2)c(-c2ccc(Cl)cc2)c1S(=O)(=O)c1ccccc1	87% (active)
C[Si](C)(C)/C=C/CCNC(C#N)c1ccccc1 (stereo not drawn)	97% (active)
CCOc1ccc(NC(=O)C2=C(C)NC(C)=C(C(=O)Nc3ccc(OCC)cc3)C2c2cccc([N+](=O)[O-])c2)cc1	90% (active)
CN(C)CCOC1(Cc2ccc(F)cc2)CCC(C(C)(C)C)CC1 (stereo not drawn)	34% (inactive) and 51% (inactive)
CC1(C)CC(=O)C(/C=N/c2nc(-c3ccccc3)cs2)=C(O)C1	21% (inactive)
CC(=O)Nc1ccc2c(c1)Cc1cc(N=C3C=CC(=O)O3)ccc1-2	99% (active)
O=C1C=C(Cl)C(=O)C(c2ccc(Cl)cc2)=C1	98% (active)
CNCCCNc1c2ccccc2nc2cccc([N+](=O)[O-])c12	95% (active)
CCCCCCCCCCCC(O)S(=O)(=O)O (stereo not drawn)	6% (inactive)
CC(C)OC(=O)c1ccc(CCc2cc(O)c(Br)cc2O)cc1	96% (active)
CCc1cc(O)c(Cl)c(C)c1Cl	70% (active)
C(=Nc1ccc(-c2cc(-c3ccccc3)nc3ccc4ccccc4c23)cc1)c1ccccc1	75% (active)
CSc1nc(C)c(CCOC(C)=O)c(N=P(c2ccccc2)(c2ccccc2)c2ccccc2)n1	86% (active)
CS(=O)(=O)SCc1ccc([N+](=O)[O-])cc1	94% (active)
COC1=C(OC)C(=O)C(Sc2ccc3ccccc3c2)=CC1=O	-12% (inactive)
COc1nc2c(c(=O)n1C)N=C(c1ccccc1)[C@H](C(CC(=O)c1ccccc1)c1ccccc1)C(c1ccccc1)N2 (stereo partly drawn)	-15% (inactive)
Cc1cc(-c2cc(C)c(O)c(C(C)(C)C)c2)cc(C(C)(C)C)c1O	81% (active) and 91% (active)
Nc1cc(N)c(N=Nc2cccc3c(S(=O)(=O)O)cccc23)cc1N=Nc1cc([N+](=O)[O-])ccc1O	92% (active)

SMILES	growth inhibition
Nc1ccc(F)cc1S	88% (active)
Brc1ccccc1-c1ncc(-c2ccccc2)o1	68% (inactive)
COc1cc(C2SCC(=O)N2c2ccc(-c3ccc(-n4c(-c5ccccc5)nc5ccccc5c4=O)cc3)cc2)ccc1O (stereo not drawn)	10% (inactive)
Nc1ncnc2c1ncn2C1OC(CO)CC1O (stereo not drawn)	87% (active) and 68% (inactive)
COc1cc(CSc2ccc(O)cc2)cc(O)c1O	14% (inactive)
CCOC(=O)C1N=[N+](c2ccccc2)C(=O)/C1=C\n1c(=S)[nH]c2ccc([N+](=O)[O-])cc21 (stereo not drawn)	95% (active)
CNC(=O)OCc1c(COC(=O)NC)c2n(c1C)-c1ccc(OC)cc1CCC2	98% (active)
O=C(NNc1ccccc1)c1ccc(Cl)c(Cl)c1	18% (inactive)
Cc1ccc(CC2(OCCN(C)C)CCC(C(C)(C)C)CC2)cc1 (stereo not drawn)	89% (active) and 76% (active)
C[C@]12CC[C@H](O)CC1=CC[C@@H]1C2CC[C@]2(C)C(=O)NC(=O)CC12 (stereo partly drawn)	80% (active)
CCCC/C=C/C(C)(C(=O)OCC)C(=O)OCC	32% (inactive)
CCc1c(Cl)c(C)cc(O)c1Cl	44% (inactive)
O=C(/C=C(/c1ccccc1)N1CCCCC1)c1ccccc1	79% (active)
CCCC(=O)Oc1ccc(/C=N/NC(N)=S)nc1	33% (inactive)
CCc1nc2ccc(NCCN(C)C)c3c(=O)c4ccccc4n1c23	26% (inactive)
Cc1sc2ccc3ccccc3c2[n+]1C	32% (inactive) and 15% (inactive)
COc1c(O)c(C=O)c(Br)c(C=O)c1O	95% (active)
Cc1ccc(Cl)cc1NC(=O)OCCN(C)C(=O)Nc1cc(Cl)ccc1C	75% (active)
Cc1nc2ccccc2nc1NNc1ccccc1	48% (inactive)

Same assay, conditions: S. cerevisiae cln2 rad14 strain, at 50.0 µM, stronger effect = higher value

SMILES	growth inhibition
CN(C)c1ccc(C2CC(C)(O)Oc3cc4c(cc32)OCO4)cc1 (stereo not drawn)	21.3% (inactive)
O=P(NC1CCCCC1)(OCc1ccccc1)OCc1ccccc1	-12.7% (inactive)
COc1oc(C(=O)NC2CCCCC2)c(-c2ccc(Cl)cc2)c1S(=O)(=O)c1ccccc1	76.9% (active)
C[Si](C)(C)/C=C/CCNC(C#N)c1ccccc1 (stereo not drawn)	90.2% (active)
CCOc1ccc(NC(=O)C2=C(C)NC(C)=C(C(=O)Nc3ccc(OCC)cc3)C2c2cccc([N+](=O)[O-])c2)cc1	55.3% (inactive)
CN(C)CCOC1(Cc2ccc(F)cc2)CCC(C(C)(C)C)CC1 (stereo not drawn)	15.3% (inactive) and 99.3% (active)
CC1(C)CC(=O)C(/C=N/c2nc(-c3ccccc3)cs2)=C(O)C1	45.4% (inactive)
CC(=O)Nc1ccc2c(c1)Cc1cc(N=C3C=CC(=O)O3)ccc1-2	24.9% (inactive)
O=C1C=C(Cl)C(=O)C(c2ccc(Cl)cc2)=C1	90.8% (active)
CNCCCNc1c2ccccc2nc2cccc([N+](=O)[O-])c12	91.3% (active)
CCCCCCCCCCCC(O)S(=O)(=O)O (stereo not drawn)	-14.4% (inactive)
CC(C)OC(=O)c1ccc(CCc2cc(O)c(Br)cc2O)cc1	91.8% (active)
CCc1cc(O)c(Cl)c(C)c1Cl	35% (inactive)
C(=Nc1ccc(-c2cc(-c3ccccc3)nc3ccc4ccccc4c23)cc1)c1ccccc1	14.7% (inactive)
CSc1nc(C)c(CCOC(C)=O)c(N=P(c2ccccc2)(c2ccccc2)c2ccccc2)n1	74.8% (active)
CS(=O)(=O)SCc1ccc([N+](=O)[O-])cc1	96.5% (active)
COC1=C(OC)C(=O)C(Sc2ccc3ccccc3c2)=CC1=O	85.8% (active)
COc1nc2c(c(=O)n1C)N=C(c1ccccc1)[C@H](C(CC(=O)c1ccccc1)c1ccccc1)C(c1ccccc1)N2 (stereo partly drawn)	7.8% (inactive)
Cc1cc(-c2cc(C)c(O)c(C(C)(C)C)c2)cc(C(C)(C)C)c1O	77.8% (active) and 65.8% (inactive)
Nc1cc(N)c(N=Nc2cccc3c(S(=O)(=O)O)cccc23)cc1N=Nc1cc([N+](=O)[O-])ccc1O	42.5% (inactive)

SMILES	growth inhibition
Nc1ccc(F)cc1S	85.4% (active)
Brc1ccccc1-c1ncc(-c2ccccc2)o1	37.9% (inactive)
COc1cc(C2SCC(=O)N2c2ccc(-c3ccc(-n4c(-c5ccccc5)nc5ccccc5c4=O)cc3)cc2)ccc1O (stereo not drawn)	25.7% (inactive)
Nc1ncnc2c1ncn2C1OC(CO)CC1O (stereo not drawn)	81.8% (active) and -27.8% (inactive) and 59.8% (inactive)
COc1cc(CSc2ccc(O)cc2)cc(O)c1O	36% (inactive)
CCOC(=O)C1N=[N+](c2ccccc2)C(=O)/C1=C\n1c(=S)[nH]c2ccc([N+](=O)[O-])cc21 (stereo not drawn)	47.9% (inactive)
CNC(=O)OCc1c(COC(=O)NC)c2n(c1C)-c1ccc(OC)cc1CCC2	88.2% (active)
O=C(NNc1ccccc1)c1ccc(Cl)c(Cl)c1	0.2% (inactive)
Cc1ccc(CC2(OCCN(C)C)CCC(C(C)(C)C)CC2)cc1 (stereo not drawn)	99.2% (active) and 99.5% (active)
C[C@]12CC[C@H](O)CC1=CC[C@@H]1C2CC[C@]2(C)C(=O)NC(=O)CC12 (stereo partly drawn)	84.7% (active)
CCCC/C=C/C(C)(C(=O)OCC)C(=O)OCC	58.5% (inactive)
CCc1c(Cl)c(C)cc(O)c1Cl	77.2% (active)
O=C(/C=C(/c1ccccc1)N1CCCCC1)c1ccccc1	46% (inactive)
CCCC(=O)Oc1ccc(/C=N/NC(N)=S)nc1	11.3% (inactive)
CCc1nc2ccc(NCCN(C)C)c3c(=O)c4ccccc4n1c23	21.8% (inactive)
Cc1sc2ccc3ccccc3c2[n+]1C	87.2% (active) and 77.2% (active)
COc1c(O)c(C=O)c(Br)c(C=O)c1O	66.5% (inactive)
Cc1ccc(Cl)cc1NC(=O)OCCN(C)C(=O)Nc1cc(Cl)ccc1C	85.1% (active)
Cc1nc2ccccc2nc1NNc1ccccc1	-11.8% (inactive)
